# In PubChem BioAssay (NCI):
# The panel holds about 83,000 compounds, 20% with a hit somewhere; the sample as a whole holds those more often.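 Growth was measured after 48 h exposure to one concentration of compound in 96-well plates. Values under 10 count as active.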 The source made the active and inactive calls.
# System: HL-60(TB) leukemia
# Assay: NCI-60 one-dose screen, 48 h (100 = growth as untreated, 0 = no growth, -100 = all killed)
# Settings: 10 µM unless noted
row,Structure (SMILES),growth
1,Cc1nc2ccccc2c(/C=C/c2ccccc2)c1C(=O)/C=C/c1ccc(Cl)cc1,1.63% (active)
2,Oc1[nH]c2cc(Cl)ccc2c1/C=c1/ccc2c(c1)N=C(c1cc(F)cc(F)c1)N=2,-9.98% (active)
3,CN1/C(=C/C=C/c2n(Cc3ccc4ccccc4c3)c(Cl)c(Cl)[n+]2Cc2ccc3ccccc3c2)Oc2ccccc21,98.9% (inactive)
4,Cc1cc2c(-c3nc4ccccc4[nH]3)c(O)c(O)cc2c(O)c1-c1c(C)cc2c(-c3nc4ccccc4[nH]3)c(O)c(O)cc2c1O,-11.2% (active)
5,COCCCNc1nc(NC(=O)c2cc(OC)cc(OC)c2)cc(-c2cccnc2)n1,90.2% (inactive)
6,CCOC(=O)C1=C(C)NC(SCc2nnc(-c3ccc(Cl)cc3)o2)=NC1c1ccc(Cl)cc1 (configuration not stated),21.4% (inactive)
7,CC(C)Nc1ccc(Nc2ccc(NC(C)C)cc2)cc1,22.1% (inactive)
8,COC(=O)/C(Br)=C/c1c[nH]c2ccc(Br)cc12,67.9% (inactive)
9,Fc1ccc2[nH]cc(-c3nc(-c4c[nH]c5c(Cl)nccc45)cs3)c2c1,35.4% (inactive)
10,COc1ccccc1C(=O)O/N=C(\N)Cc1cccc2ccccc12,96.3% (inactive)
11,CCOC(=O)C1CCNC(=O)C1=O (configuration not stated),86% (inactive)
12,CC(=O)Nc1c(Br)cc2c(c1Br)Cc1cc(Br)ccc1-2,98.5% (inactive)
13,COc1ccc2c(c1)OC(N(C(C)=O)C(C)=O)=C(C#N)C2c1ccc(F)cc1 (configuration not stated),-18.9% (active)
14,COc1ccc(CCN2C(=O)/C(=C/c3ccc(C4Oc5ccccc5C5CC(c6ccccc6)=NN54)cc3)SC2=S)cc1 (configuration not stated),97.7% (inactive)
15,O=C1C=C(O)c2ccccc2C1=O.[Ag],96% (inactive)
16,CNC(=O)c1ccccc1Nc1nc(Nc2cc(OC)c(OC)c(OC)c2)ncc1Br,19% (inactive)
17,C[N+](C)(C)CN1C(=O)c2ccccc2C1=O,96.1% (inactive)
18,C=C(C)[C@@H]1CC[C@]2(C(=O)N3CCN(C)CC3)CC[C@]3(C)[C@H](CC[C@@H]4[C@@]5(C)C/C(=C/c6cccnc6)C(=O)C(C)(C)[C@@H]5CC[C@]43C)[C@@H]12,-4.95% (active)
19,CCCN1CCN(c2ccc3nc(-c4ccc5nc(-c6cc(OC)ccc6OC)[nH]c5c4)[nH]c3c2)CC1,106% (inactive)
20,NC(=N\N=C\c1ccccc1O)/C(N)=N/N=C/c1ccccc1O,69.5% (inactive)
21,Brc1ccc(Nc2nc(Nc3cnc4ccccc4c3)c3[nH]cnc3n2)cc1,92.9% (inactive)
22,Nc1nc(N)c(N=Nc2c(Br)cc(S(N)(=O)=O)cc2Br)c(N)n1,105% (inactive)
23,COc1cc(NS(C)(=O)=O)ccc1Nc1c2ccc([N+](=O)[O-])cc2nc2c(C)cccc12,-26.6% (active)
24,COc1cc(OC)c2sc(-c3ccc(-n4cncc4-c4ccc(N)cc4)cc3)nc2c1,52.6% (inactive)
25,CCN1CCN(c2ccc(Nc3cc(-c4cccnc4Nc4c(Cl)c(OC)cc(OC)c4Cl)ncn3)cc2)CC1,56% (inactive)
26,CC(=S)NC(=O)C(=O)/C=C1/NC(=O)C(=O)S1,104% (inactive)
27,N#CSCC1CC(O)(c2ccccc2)CC(c2ccc(Cl)cc2)O1 (configuration not stated),-30.9% (active)
